# In the library only some 1.6% were active in any assay of this set; here they are far more common.
# ATG4B inh – blocks human ATG4B protease cleavage of LC3 substrate; Q9Y4P1; 340,000 tested, 0.51% active; inhibition, % at 8.33 µM; ATG4B cleavage of LC3-PLA2, NBD-HPC fluorescence, 1 h; AID 504462; in the data active = inhibition above about 40%
# GRK2 inh – human GRK2 inhibition via aptamer displacement; P25098; bead flow cytometry, FAM-aptamer displacement from GRK2; inhibition of aptamer binding, % at 10 µM; 330,000 tested, 0.59% active;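 active = inhibition of aptamer binding above 40%, roughly 3 SD of noise, on plates passing a quality check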;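 also: median bead fluorescence of bound FAM aptamer so fluorescent compounds give negative values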
# Target sequence (P25098 whole entry, looked up): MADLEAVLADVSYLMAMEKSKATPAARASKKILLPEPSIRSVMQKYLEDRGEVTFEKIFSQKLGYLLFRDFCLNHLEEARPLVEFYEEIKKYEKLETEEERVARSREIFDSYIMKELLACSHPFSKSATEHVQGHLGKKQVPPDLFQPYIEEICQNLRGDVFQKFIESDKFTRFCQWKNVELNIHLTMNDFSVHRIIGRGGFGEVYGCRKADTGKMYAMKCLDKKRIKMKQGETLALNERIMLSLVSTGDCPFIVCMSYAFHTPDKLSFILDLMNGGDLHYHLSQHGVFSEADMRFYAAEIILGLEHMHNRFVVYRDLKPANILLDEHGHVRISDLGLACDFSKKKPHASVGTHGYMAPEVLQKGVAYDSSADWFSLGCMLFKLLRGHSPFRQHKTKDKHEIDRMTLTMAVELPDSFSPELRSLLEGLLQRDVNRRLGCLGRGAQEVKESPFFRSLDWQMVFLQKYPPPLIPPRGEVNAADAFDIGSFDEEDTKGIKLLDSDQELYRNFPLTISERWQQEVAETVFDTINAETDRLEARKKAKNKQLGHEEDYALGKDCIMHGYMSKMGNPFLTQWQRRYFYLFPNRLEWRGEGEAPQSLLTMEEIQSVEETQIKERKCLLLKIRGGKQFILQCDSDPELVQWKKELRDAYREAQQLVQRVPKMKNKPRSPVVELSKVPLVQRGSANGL
# Efflux pump inh – antifungal efflux pump inhibition, Nile Red retention; S. cerevisiae Candida pump triplex; inhibition, % at 10 µM; 330,000 tested, 0.44% active; AID 485275;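 active = plate passing quality check with inhibition over a set limit, or well fluorescence over plate mean plus 4 SD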;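 also: Nile Red retained in pooled yeast measured as flow cytometry median fluorescence; 0% = buffer negative control and 100% = Enniatin B positive control; higher means more Nile Red kept so more efflux inhibition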
# Yeast superoxide – lowers age-related superoxide in aged yeast cells | AID 2690 | S. cerevisiae aged cells, superoxide DHE fluorescence; stronger effect = lower value | superoxide response (% of plate mean), % at 10 µM | 330,000 tested, 0.18% active;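 active = superoxide response under a set limit, about three screen SD below normal, cut at about 65% in these data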;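 also: yeast aged for seven days with compound at 30 °C before DHE staining; 100% = average MFI of all compound-treated wells on the plate with controls excluded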
# CR mimetic CP – yeast aging superoxide inhibition, cherry pick confirmation | shares compounds with Yeast superoxide | S. cerevisiae aging, superoxide DHE fluorescence; stronger effect = lower value | superoxide response (% of plate), % at 10 µM | 850 tested, 1% active | AID 434994;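 active = superoxide signal below 65% of the plate average of sample wells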;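 also: cells aged with compound for 7 days at 30 degrees C before staining; 100% equals mean DHE fluorescence of all compound wells on the plate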
# DHE fluor count – compound alters DHE oxidation or fluorescence in yeast | shares compounds with Yeast superoxide | S. cerevisiae BY4741, flow cytometry; stronger effect = lower value | fluorescence response, % at 10 µM | 850 tested, under 10 active | AID 435000;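 active = fluorescence response below 15%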;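 also: percent of the mean fluorescence averaged over all compound wells on the plate; lower means stronger quenching of DHE signal or ROS scavenging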
# The depositor's hits bear a star; . = not tested or not shown.
SMILES,ATG4B inh,GRK2 inh,Efflux pump inh,Yeast superoxide,CR mimetic CP,DHE fluor count
Cc1cccc(-n2ncc3c2CCCC3NC(=O)CCc2cccnc2)c1C (configuration not stated),3,6,0,85,.,.
CCOC(=O)c1cccc(S(=O)(=O)N2CCCC2)c1,-1,1,0,93,107,91
O=C(CSc1cccc[n+]1[O-])Nc1cc(S(=O)(=O)N2CCOCC2)ccc1N1CCOCC1,-2,2,0,113,.,.
COc1cc(/C=N/NC(=O)c2cc(C)oc2C)ccc1OCc1ccccc1,3,0,0,110,.,.
CC1=NN(C(N)=S)C(=O)C1N=Nc1ccccc1C(=O)O (configuration not stated),3,0,0,101,.,.
COc1cc(SC)ccc1C(=O)N1CCN(c2ccccc2)CC1,-4,1,0,94,102,99
COc1cccc(C(=O)O/N=C(\N)c2ccccn2)c1OC,2,0,0,110,.,.
CC(=O)Oc1ccc(Nc2ccccc2)cc1,-3,0,2,50*,94,102
CCN(CC)Cc1cc(NC2=NS(=O)(=O)c3ccccc32)ccc1OC(=O)c1ccccc1,-9,0,1,63*,103,109
CC(C)c1cccc(C(C)C)c1OC(=O)[C@H]1OC(C(C)(C)C)=C[C@@H]1c1ccccc1,9,1,0,70,.,.
Cc1cc(SCC(=O)NC2(C#N)CCCCC2)nc2c(C)cccc12,-8,1,0,64*,99,103
CC(=O)CSc1nc2ccc(Nc3nc(N4CCOCC4)nc(N4CCOCC4)n3)cc2s1,-9,0,0,60*,101,103
CC(=O)Oc1ccc(C2=Cc3ccc(OC(C)=O)cc3OC2C)cc1 (configuration not stated),-3,.,.,.,.,.
Cc1ccccc1NC(=O)CSc1ccc(-c2ccc(-n3cccn3)cc2)nn1,-4,0,0,119,99,96
Cc1ccc(S(=O)(=O)N2CCCCC2)cc1NS(=O)(=O)c1ccc(Cl)c(C(=O)O)c1,-4,.,.,.,.,.
NC(=O)NOCc1ccccc1,0,3,0,94,.,.
CC(C(=O)Nc1ccccc1)N1CCN(c2ccccn2)CC1 (configuration not stated),-2,1,0,103,97,98
O=C(c1cccnc1)N1CCN(c2ccc(Cl)cc2)CC1,6,2,2,44*,111,89
O=C(NC1CCCCCCC1)c1cc([N+](=O)[O-])ccc1Cl,4,2,0,63*,101,92
COc1ccccc1NC(=O)CSc1ccc(-c2ccc(-n3ccnc3)cc2)nn1,0,5,0,99,105,90
Cc1c(NC(C)c2cc(Cl)ccc2O)c(=O)n(-c2ccccc2)n1C (configuration not stated),-7,0,0,123,.,.
COc1ccc(NC(=S)Nc2ccc(OCc3ccccc3)cc2)c(OC)c1,-8,1,0,113,.,.
COc1ccc(S(=O)(=O)Nc2c(C(=O)O)[nH]c3ccc(OC)cc23)c(OC)c1,-15,0,0,83,.,.
COc1ccccc1NC(=O)COC(=O)c1ccc(S(=O)(=O)N2CCCCCC2)cc1,4,0,0,90,.,.
C=CCn1c(SCC(=O)Nc2cc(C)c(Cl)cc2OC)nnc1-c1ccco1,21,2,0,97,104,97
SMILES,ATG4B inh,GRK2 inh,Efflux pump inh,Yeast superoxide,CR mimetic CP,DHE fluor count
COc1ccc(CC(=O)Nc2c3c(nn2-c2ccccc2C)CS(=O)C3)cc1 (configuration not stated),-6,0,0,75,.,.
COc1ccc(N2CCN(C(=O)c3ccc(C)cc3Cl)CC2)cc1,-3,6,0,95,97,91
Cc1nc(SCC2(C)CC2(Cl)Cl)n[nH]1 (configuration not stated),-4,2,0,101,.,.
O=C(NCCC1=CCCCC1)c1c(O)nc2ccccn2c1=O,5,1,0,64*,85,94
C=CCn1cc(/C=N/NC(=O)COc2cccc3cccnc23)c2ccccc21,-11,0,0,110,.,.
CCC(C)(C)c1ccc(OCCCC[n+]2cccc(C)c2)c(C(C)(C)CC)c1,12,.,.,.,121,107
COc1ccc(OCCCC(=O)Nc2cc(S(=O)(=O)N3CCCCC3)ccc2OC)cc1,-2,2,0,86,.,.
O=c1c2ccccc2ncn1Cc1ccccc1,-1,0,0,57*,98,95
CCCN(CCC)CC(O)Cn1c2ccccc2c2ccccc21 (configuration not stated),-5,1,0,80,97,94
O=C(Nc1ccccc1)/C(=C/c1cccnc1)NC(=O)c1ccco1,-2,8,0,62*,113,101
Cc1ccc(NC(=O)CSc2ccc(-c3ccccn3)nn2)cc1F,0,0,0,113,110,98
COc1ccc(-c2nnc(SCc3ccccc3F)o2)cc1,25,0,0,93,.,.
Cc1nc2ccccc2c(=O)n1/N=C/c1cc(Br)ccc1O,2,0,0,64*,106,104
CC(=O)c1ccc(N2CCN(C(=O)c3ccc(Br)cc3)CC2)c(F)c1,-3,0,0,88,90,109
Cc1cc(C)cc(NC(=O)N2CCN(C/C=C/c3ccccc3)CC2)c1,-14,1,1,112,.,.
O=C(/C=C/Nc1ccc(F)cc1)c1ccc(Br)cc1,5,4,0,97,.,.
O=C(Cn1cncn1)N/N=C/c1cccnc1,-10,0,0,101,.,.
COc1ccc(C(CC(=O)O)N2C(=O)CCC2=O)cc1 (configuration not stated),7,0,0,81,.,.
COc1ccccc1OCCNC(=O)c1ccc(Br)cc1,-3,0,0,58*,81,100
Cc1ccc(S(=O)(=O)N2CCOCC2)cc1NC(=O)c1cc([N+](=O)[O-])ccc1N1CCOCC1,-6,0,0,116,.,.
CSc1cccc(NS(=O)(=O)c2ccccc2)c1,-14,0,0,104,100,102
O=C(Cc1ccc(Cl)cc1)Nc1cc(S(=O)(=O)N2CCOCC2)ccc1N1CCCC1,-16,1,0,101,134,122
NC(=O)c1ccccc1NS(=O)(=O)c1ccccc1,3,0,0,111,101,92
Cc1ccc(N(C)S(=O)(=O)c2cccc(C(=O)OCC(=O)c3c(N)n(C)c(=O)n(C)c3=O)c2)cc1,-5,2,0,101,.,.
Cc1onc(-c2ccccc2)c1-c1ccnn1C(=O)NC(C)C,-1,1,0,107,.,.
COc1ccc(Cl)cc1C(=O)NCc1cnn(C)c1C,-4,0,0,65*,107,100
COC(=O)c1cccc2nc3c(C(C)O)cccc3nc12 (configuration not stated),-15,1,0,50*,66,113
COc1ccc(NC(=O)CC2SC3=NCCN3C2=O)cc1 (configuration not stated),6,0,0,99,.,.
Cc1cccc(CN2C(=O)CCSc3ccc(Cl)cc32)c1,-5,2,0,65*,84,96
Cc1cc(C)c(NC(=O)CSc2nnc(CNC(=O)c3ccco3)o2)c(C)c1,-1,0,0,108,.,.
